From PubChem BioAssay AID2685 (National Center for Advancing Translational Sciences (NCATS), 2010) come the findings set out here.

SMILES strings stand for the structures. The whole screen tested about 320,000 compounds, of which about 2,100 (0.66%) were called active. Another 53% or so got no clear call; they are omitted. Calls come from the whole dose curve; as a rule, active = well fitted inhibition curve with a large enough effect in the signal ratio, with a control signal flat (not every such curve was filed as active); inconclusive = small, poorly fitted or top-dose-only effect, or effect the other way, or a change in a side signal; inactive = flat fitted curve, though single readings scatter; the % refers to the signal ratio. For the sample, actives were picked, then their nearest neighbours and some compounds at random.
Potency is the fitted concentration of half-maximal effect.

The experiment in a line: qHTS Assay for Lipid Storage Modulators in Drosophila S3 Cells.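 For cell number change: cells counted by Cell Tracker Red CMTPX staining in the red channel.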 For lipid storage change, negative = inhibition: % is set by controls: 0 for no effect and ±100 for the full control effect. The note with it: BODIPY lipid droplet fluorescence, 18-24 h, cells fed with added oleic acid; cell number change: measured here: cell count max response; series mostly up to 46.1 µM; lipid storage change, negative = inhibition: at the top concentration. The essentials:
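Drosophila S3 cells got compounds at several concentrations plus oleic acid (400 uM solution). Laser-scanning cytometry with 488 nm excitation read lipid droplets at 500-530 nm and cells at 575-640 nm. Percent activity was relative to 20 uM Triacsin C.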
In the case of `COc1cc(Cl)nn(-c2ccccc2)c1=O`, the “lipid storage change, negative = inhibition” value is 6.03% (inactive) and the cell number change worked out at 0.264%.

As for `Cc1ccc(C)c(OCCC(=O)Nc2cccc(S(=O)(=O)N3CCCCC3)c2)c1`, the Potency is 7.31 µM (active) and the cell number change was -9.88%.

As for `CCC1CN(C(=O)N2CCC(C(=O)NCCc3ccccc3OC)CC2)c2ccccc2O1` (stereo not drawn), the Potency was 6.51 µM (active) and the cell number change was found to be 13.3%. With `CCc1ccc(NC(=O)c2nc(S(=O)(=O)Cc3ccccc3)ncc2Cl)cc1`, the Potency is 1.16 µM (active) and the cell number change came out at -18.2%.

Consider `O=C(CC1C(=O)NC2CCCCC2N1C(=O)c1ccc(F)cc1)Nc1ccccc1` (stereo not drawn), for which the Potency was 29.1 µM (active) and the cell number change was determined as 18%. For `CCN=C1S/C(=C\c2ccc(Sc3ccc(Cl)cc3)o2)C(=O)N1CC`, the “lipid storage change, negative = inhibition” value was 21.1% (inactive) and the cell number change is -1.66%. As to `CCCN(CC(=O)Nc1ccccc1C)C(=O)c1ccc(-c2ccc([N+](=O)[O-])cc2)o1`, the Potency is 11.6 µM (active). On to `O=C(NCCc1ccncc1)Nc1ccc(F)cc1`, for which the compound was classed as inactive and the cell number change is 5.19%. Regarding `CCCN=CC1=C(O)CC(c2ccccc2)CC1=O` (stereo not drawn), the “lipid storage change, negative = inhibition” value is 2.06% (inactive) and the cell number change came out at 5.05%. In the case of `COCCSc1nc(N)c(NC(=O)c2ccco2)c(=O)[nH]1`, the “lipid storage change, negative = inhibition” value was -9.67% (inactive) and the cell number change is -16.8%.

In the case of `Cc1cc(SCC(=O)Nc2ncc(Cl)cc2Cl)nc2ccccc12`, the “lipid storage change, negative = inhibition” value was -0.799% (inactive) and the cell number change amounted to 19.1%. The matching figures for `Cc1cc(C)cc(NC(=O)/C=C/c2ccc([N+](=O)[O-])s2)c1`: -0.708% (inactive) and -13.6%. Regarding `Cc1cc(C)nc(NS(=O)(=O)c2ccc(NC(=O)CN3C(=O)c4ccccc4C3=O)cc2)n1`, the Potency was 6.51 µM (active) and the cell number change amounted to -6.03%. For the compound `Cc1cc(C(=O)NNC(=S)NCc2ccco2)nn1C`, the “lipid storage change, negative = inhibition” value was 24.4% (inactive). As for `O=C(O)c1ccc(NS(=O)(=O)c2cc(Cl)ccc2Cl)cc1`, the “lipid storage change, negative = inhibition” value was -4.19% (inactive) and the cell number change amounted to 3.91%. The matching figures for `COc1ccc2[nH]c(=O)c(CN(C(=O)C3CCCO3)c3ccc(C)cc3)cc2c1` (stereo not drawn): 22.5% (inactive) and -16.8%. Regarding `Cc1ccc(C(=O)N2CCC(Cc3ccccc3)CC2)cc1[N+](=O)[O-]`, the result was inactive and the cell number change came out at 4.11%.

Take `COc1ccccc1NC(=O)COC(=O)/C=C/c1ccc2c(c1)OCO2`: the “lipid storage change, negative = inhibition” value was 3.62% (inactive) and the cell number change was 18%. As to `CCN(Cc1ccccc1)C(=O)COC(=O)c1cnc(C)cn1`, the “lipid storage change, negative = inhibition” value was -29.5% (inactive).

For the compound `Cc1ccccc1-n1nc(C)c2cc(C(=O)N3CCN(S(=O)(=O)c4ccc(Cl)cc4)CC3)sc21`, the “lipid storage change, negative = inhibition” value is -0.0133% (inactive) and the cell number change amounted to -4.24%.

`O=C(c1ccccc1)N1CCCc2ccccc21`: the “lipid storage change, negative = inhibition” value is -0.33% (inactive) and the cell number change stood at 0.741%. On the same counts, the results for `Cc1cc(C)cc(SCc2noc(C(=O)NCc3ccccc3)c2C(=O)NCc2ccccc2)c1` are 5.46% (inactive) and -2.6%.

With `O=C(CCCN1C(=O)/C(=C/c2ccccc2Cl)SC1=S)NCCCN1CCOCC1`, the “lipid storage change, negative = inhibition” value was -10.8% (inactive) and the cell number change is 16.8%. The matching figures for `CCCCn1c(CNC(=O)C(C)(C)C)nc2ccccc21`: 9.89% (inactive) and -1.23%. The matching figures for `Cc1ccc2c(CC(=O)NCc3cccs3)coc2c1`: 26.1% (inactive) and 20.1%. Turning to `C=Cc1ccc(COC(=O)c2cn(CC)c3nc(C)ccc3c2=O)cc1`, the compound was called inactive. On to `Cc1nn(CCCC(=O)NCc2ccc(Cl)cc2)c(C)c1[N+](=O)[O-]`, for which the “lipid storage change, negative = inhibition” value was 4.65% (inactive). For the compound `CN(c1ccc(C(=O)N2CCN(c3ccc(F)cc3)CC2)cc1)S(C)(=O)=O`, the outcome was inactive. Still for that read-out and setting: the entry for `CN1CCN(c2ccccc2NC(=O)c2ccc(-c3ccc(Cl)c(Cl)c3)o2)CC1` is “inactive”. Turning to `Cc1cc(C)c(S(=O)(=O)/N=C2\C=C(Nc3ccc(C(=O)O)cc3)C(=O)c3ccccc32)c(C)c1`, the Potency is 0.92 µM (active) and the cell number change was 11.7%. For the compound `COc1ccc(CCNC(=O)CN2C(=O)c3ccccc3S2(=O)=O)cc1OC`, the Potency was 23.1 µM (active) and the cell number change was -27.6%. In the case of `CC(C)CC(=O)Nc1ccc(C(=O)CN2CCC(C)CC2)cc1`, the call was inactive and the cell number change was 11.5%. For the compound `CCOc1ccc(C(C)=O)cc1COc1ccc(-c2nnco2)cc1`, the Potency is 1.84 µM (active). Regarding `CC(=O)NCCNC(=O)c1ccc(-n2c(C)ccc2C)cc1`, the “lipid storage change, negative = inhibition” value was 6.73% (inactive) and the cell number change came out at -0.679%. Turning to `Cc1ccc(Cn2ncc(Cl)c(Cl)c2=O)cc1`, the “lipid storage change, negative = inhibition” value is -3.59% (inactive) and the cell number change was 1.44%.

Regarding `CCC(C)(C)NC(=O)C(c1ccc(OC)cc1)N(C(=O)CCC(=O)Nc1cc(C)on1)C1CC1` (stereo not drawn), the result was inactive and the cell number change worked out at -1.32%. On to `COc1ccc(-c2nn(CCC#N)cc2C=C(C#N)C#N)cc1`, for which the “lipid storage change, negative = inhibition” value is 3.12% (inactive) and the cell number change stood at 16.7%. Take `CC(C)(C)c1cc(N2CCOCC2)n2ncc(-c3ccccc3)c2n1`: the “lipid storage change, negative = inhibition” value is 6.85% (inactive) and the cell number change is -9.44%. The matching figures for `O=C(O)CCCCCN1C(=O)/C(=C/c2ccncc2)SC1=S`: -21.5% (inactive) and 8.67%. On the same counts, the results for `COc1ccc(C(=O)CSc2nnc(CNC(=O)c3ccccc3F)n2C)cc1OC` are -9.91% (inactive) and 0.87%. As for `CCOc1ccccc1NC(=O)C(c1ccccc1)N1CCN(C(=O)c2ccco2)CC1` (stereo not drawn), the “lipid storage change, negative = inhibition” value is 9.01% (inactive) and the cell number change is -20.1%. Take `Cc1ccc(CNC(=O)CCNS(=O)(=O)c2ccc(C)cc2)cc1`: the “lipid storage change, negative = inhibition” value is 0.234% (inactive) and the cell number change is -14.3%. With `O=C(N[C@H]1CC1c1ccccc1)c1ccc([N+](=O)[O-])cc1` (stereo partly drawn), the outcome was inactive and the cell number change worked out at -1.22%.

Take `Cc1csc(NC(=O)CSc2nc(C(C)C)nc3ccccc23)n1`: the Potency is 7.31 µM (active) and the cell number change worked out at 6.52%. As to `COc1ccc(CNC(=O)C(c2cccc(C)c2)N(C(=O)c2csnn2)C2CC2)cc1` (stereo not drawn), the Potency is 2.06 µM (active) and the cell number change worked out at 16.2%.

With `C/C(=N/NS(=O)(=O)c1cccc([N+](=O)[O-])c1)c1c[nH]c2ccccc12`, the “lipid storage change, negative = inhibition” value was 1.43% (inactive).
